Assay results taken from PubChem BioAssay (NCI).
This is part of a sample that, as a whole, favours compounds with a hit. Of some 79,000 tested, about 15% had one in any assay. Active and inactive are the calls of the source. No stated cut-off is given here; in the data, active means growth inhibition above about 70%; inactive means the rest.

Experiments:
[1] = NCI Yeast Anticancer Drug Screen. Data for the wt2 strain (AID 169);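 further: 0% = growth of vehicle-treated yeast cultures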; conditions: S. cerevisiae wt2 strain growth inhibition, active compounds read high
Outline: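 Treated yeast vs. vehicle-treated yeast: growth inhibition determined.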

[2] = NCI Yeast Anticancer Drug Screen. Data for the sgs1 strain (AID 173);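 further: 0% = growth of vehicle-only control cultures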; conditions: S. cerevisiae sgs1 mutant, active compounds read high
Outline: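 A genetically defined yeast mutant is incubated with the test compound, and its growth is compared to that of the same strain given vehicle.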

[3] = NCI Yeast Anticancer Drug Screen. Data for the mlh1 rad18 strain (AID 175); conditions: S. cerevisiae mlh1 rad18 strain growth inhibition, active compounds read high
Outline: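 Steps: expose repair-defective yeast to compound; measure growth; express inhibition against vehicle-treated controls.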

[4] = NCI Yeast Anticancer Drug Screen. Data for the rad18 strain (AID 177); conditions: S. cerevisiae rad18 mutant growth inhibition, active compounds read high
Outline: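 Measured value is growth inhibition of a yeast strain bearing a DNA repair alteration, referenced to vehicle-treated cells.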

[5] = NCI Yeast Anticancer Drug Screen. Data for the rad52 strain (AID 147);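 further: 0% = growth of vehicle-treated control cultures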; conditions: S. cerevisiae rad52 mutant growth inhibition, active compounds read high
Outline: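 Here a repair-compromised yeast strain receives each compound; its growth is then quantified and normalised to vehicle-only controls.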

[6] = NCI Yeast Anticancer Drug Screen. Data for the wt1 strain (AID 149);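 further: 0% = growth of vehicle-treated wt1 cultures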; conditions: S. cerevisiae wt1 strain (SPY 50644) growth inhibition, active compounds read high
Outline: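 wt1 strain grown with compound or vehicle; inhibition taken from the growth difference.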

[7] = NCI Yeast Anticancer Drug Screen. Data for the rad50EPP+ strain (AID 151);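 further: 0% = growth of vehicle-treated control cultures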; conditions: S. cerevisiae rad50 mutant strain, active compounds read high
Outline: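 Read-out is yeast growth inhibition relative to vehicle; cells used were the rad50EPP+ strain.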

[8] = NCI Yeast Anticancer Drug Screen. Data for the mgt1 strain (AID 153); conditions: S. cerevisiae mgt1 mutant growth inhibition, active compounds read high
Outline: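 Measured: inhibition of mgt1 yeast growth by compound, normalized to vehicle-treated cultures.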

[9] = NCI Yeast Anticancer Drug Screen. Data for the rad50 strain (AID 155);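 further: 0% = growth of vehicle-only cultures of the same strain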; conditions: S. cerevisiae rad50 strain growth inhibition, active compounds read high
Outline: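 DNA repair mutant yeast, compound exposure, growth read-out; inhibition is taken relative to vehicle.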

[10] = NCI Yeast Anticancer Drug Screen. Data for the mec2-1 strain (AID 157); conditions: S. cerevisiae mec2-1 strain, active compounds read high
Outline: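 Using mec2-1 yeast: add compound, measure growth, express inhibition versus vehicle-treated cultures.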

[11] = NCI Yeast Anticancer Drug Screen. Data for the rad14 strain (AID 159);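 further: 0% = growth of vehicle-treated control cultures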; conditions: S. cerevisiae rad14 strain growth inhibition, active compounds read high
Outline: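 DNA repair-defective yeast, compound-exposed; % growth inhibition derived by comparison with vehicle-treated controls.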

[12] = NCI Yeast Anticancer Drug Screen. Data for the sgs1 mgt1 strain (AID 161);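 further: 0% = growth of cultures given vehicle only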; conditions: S. cerevisiae sgs1 mgt1 strain, active compounds read high
Outline: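 This yeast growth screen uses a strain with defined DNA-repair lesions; compound-treated growth is compared with vehicle-treated growth.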

[13] = NCI Yeast Anticancer Drug Screen. Data for the CLN2oe strain (AID 163);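 further: 0% = growth of vehicle-only control cultures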; conditions: S. cerevisiae CLN2oe strain, active compounds read high
Outline: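 Whole-cell yeast growth assay. A strain engineered for altered cell-cycle control received compound, and inhibition relative to vehicle-treated cultures was recorded.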

[14] = NCI Yeast Anticancer Drug Screen. Data for the cln2 rad14 strain (AID 165);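 further: 0% = growth equal to vehicle treated cultures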; conditions: S. cerevisiae cln2 rad14 strain, active compounds read high
Outline: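 Yeast strain cln2 rad14, bearing defects in cell cycle control and DNA repair, serves as the test system; values reflect growth inhibition compared with vehicle.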

[15] = NCI Yeast Anticancer Drug Screen. Data for the bub3 strain (AID 167); conditions: S. cerevisiae bub3 mutant strain, active compounds read high
Outline: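 In this screen, a yeast mutant lacking normal mitotic checkpoint function is challenged with compound. Relative growth versus vehicle gives the inhibition value.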

[16] = NCI Yeast Anticancer Drug Screen. Data for the mlh1 strain (AID 171);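 further: 0% = growth of vehicle-treated control cultures of the same strain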; conditions: S. cerevisiae mlh1 strain growth inhibition, active compounds read high
Outline: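 A yeast strain with a defined genetic lesion serves as the test organism. Cultures receive compound or vehicle, and growth is measured.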

[17] = at 5.0 µM (retest, dose inferred, filed as 0.5)
[18] = at 50.0 µM (retest, dose inferred, filed as 5.0)

Measured: growth inhibition

CN(N=O)N1C(=O)SCC(c2ccccc2)(c2ccccc2)C1=O
inactive: [1]; at 1.2 µM -1% | [1]; at 3.7 µM -1% | [1]; at 11.0 µM -1% | [1]; at 33.0 µM 1% | [1]; at 100.0 µM 11% | [2]; at 1.2 µM -1% | [2]; at 3.7 µM 0% | [2]; at 11.0 µM 5% | [2]; at 33.0 µM 13% | [2]; at 100.0 µM 35% | [3]; [17] -7% | [4]; at 1.2 µM -1% | [4]; at 3.7 µM -3% | [4]; at 11.0 µM 8% | [4]; at 33.0 µM 28%
active: [3]; [18] 71% | [3]; at 50.0 µM 84.5% | [4]; at 100.0 µM 72%

O=[N+]([O-])c1cc2no[n+]([O-])c2cc1N1CCCCC1
inactive: [5]; at 1.2 µM 31% | [5]; at 3.7 µM 65% | [6]; at 1.2 µM -32% | [6]; at 3.7 µM 53% | [7]; at 1.2 µM 26% | [8]; at 1.2 µM 4% | [8]; at 3.7 µM 56% | [9]; at 1.2 µM 22% | [9]; at 3.7 µM 62% | [9]; [17] 24% | [10]; at 1.2 µM 28% | [10]; [17] 41% | [11]; at 1.2 µM -8% | [11]; at 3.7 µM 56% | [12]; [17] 1% | [12]; [18] -4% | [13]; at 1.2 µM 27% | [13]; at 3.7 µM 60% | [14]; [17] 0% | [14]; [18] -46% | [15]; at 1.2 µM -24% | [15]; at 3.7 µM -8% | [15]; [17] -2% | [15]; [18] -16% | [1]; at 1.2 µM 0% | [16]; at 1.2 µM 24% | [16]; at 3.7 µM 68% | [3]; [17] 51% | [4]; at 1.2 µM 31%
active: [5]; at 11.0 µM 98% | [5]; at 33.0 µM 96% | [5]; at 100.0 µM 95% | [6]; at 11.0 µM 99% | [6]; at 33.0 µM 98% | [6]; at 100.0 µM 97% | [7]; at 3.7 µM 83% | [7]; at 11.0 µM 98% | [7]; at 33.0 µM 99% | [7]; at 100.0 µM 98% | [8]; at 11.0 µM 98% | [8]; at 33.0 µM 98% | [8]; at 100.0 µM 98% | [9]; at 11.0 µM 93% | [9]; at 33.0 µM 96% | [9]; [18] 74% | [9]; at 50.0 µM 90% | [9]; at 100.0 µM 95% | [10]; at 3.7 µM 82% | [10]; at 11.0 µM 98% | [10]; at 33.0 µM 98% | [10]; [18] 93% | [10]; at 50.0 µM 92.8% | [10]; at 100.0 µM 97% | [11]; at 11.0 µM 99% | [11]; at 33.0 µM 99% | [11]; at 100.0 µM 98% | [12]; at 50.0 µM 92.4% | [13]; at 11.0 µM 96% | [13]; at 33.0 µM 97% | [13]; at 100.0 µM 97% | [14]; at 50.0 µM 90.7% | [15]; at 11.0 µM 71% | [15]; at 33.0 µM 96% | [15]; at 50.0 µM 91.3% | [15]; at 100.0 µM 96% | [1]; at 3.7 µM 74% | [1]; at 11.0 µM 99% | [1]; at 33.0 µM 99% | [1]; at 100.0 µM 98% | [16]; at 11.0 µM 98% | [16]; at 33.0 µM 99% | [16]; at 100.0 µM 100% | [3]; [18] 89% | [3]; at 50.0 µM 91.5% | [4]; at 3.7 µM 73% | [4]; at 11.0 µM 97% | [4]; at 33.0 µM 97% | [4]; at 100.0 µM 96%

COc1ccc2ccc3ccccc3c2c1C=O
active: [6]; at 100.0 µM 93% | [8]; at 100.0 µM 74% | [9]; at 100.0 µM 79% | [10]; at 100.0 µM 96% | [11]; at 100.0 µM 83% | [13]; at 100.0 µM 81% | [15]; at 100.0 µM 76% | [3]; [18] 89% | [4]; at 100.0 µM 83%
inactive: [5]; at 1.2 µM -5% | [5]; at 3.7 µM -5% | [5]; at 11.0 µM -3% | [5]; at 33.0 µM 0% | [5]; at 100.0 µM 63% | [6]; at 1.2 µM -3% | [6]; at 3.7 µM -5% | [6]; at 11.0 µM -5% | [6]; at 33.0 µM -4% | [7]; at 1.2 µM 0% | [7]; at 3.7 µM 2% | [7]; at 11.0 µM 3% | [7]; at 33.0 µM 8% | [7]; at 100.0 µM 25% | [8]; at 1.2 µM -7% | [8]; at 3.7 µM -6% | [8]; at 11.0 µM -7% | [8]; at 33.0 µM -5% | [9]; at 1.2 µM 0% | [9]; at 3.7 µM 23% | [9]; [17] 9% | [9]; at 11.0 µM 28% | [9]; at 33.0 µM 6% | [9]; [18] 64% | [9]; at 50.0 µM 49% | [10]; at 1.2 µM -6% | [10]; at 3.7 µM -6% | [10]; [17] 9% | [10]; at 11.0 µM -6% | [10]; at 33.0 µM 0% | [10]; [18] 50% | [10]; at 50.0 µM 13.2% | [11]; at 1.2 µM 3% | [11]; at 3.7 µM 5% | [11]; at 11.0 µM 5% | [11]; at 33.0 µM 14% | [12]; [17] 7% | [12]; [18] 68% | [12]; at 50.0 µM 55.8% | [13]; at 1.2 µM -6% | [13]; at 3.7 µM -6% | [13]; at 11.0 µM -2% | [13]; at 33.0 µM -2% | [14]; [17] 15% | [14]; [18] 16% | [14]; at 50.0 µM 17.6% | [15]; at 1.2 µM -2% | [15]; at 3.7 µM 0% | [15]; [17] 5% | [15]; at 11.0 µM -5% | [15]; at 33.0 µM -2% | [15]; [18] 11% | [15]; at 50.0 µM -11.7% | [16]; at 1.2 µM -6% | [16]; at 3.7 µM -5% | [16]; at 11.0 µM -5% | [16]; at 33.0 µM -6% | [16]; at 100.0 µM 29% | [2]; at 1.2 µM -4% | [2]; at 3.7 µM -1% | [2]; at 11.0 µM 4% | [2]; at 33.0 µM 10% | [2]; at 100.0 µM 50% | [3]; [17] 14% | [3]; at 50.0 µM 57.1% | [4]; at 1.2 µM -2% | [4]; at 3.7 µM 2% | [4]; at 11.0 µM 3% | [4]; at 33.0 µM 9%
